Assay outcomes: PubChem, National Center for Advancing Translational Sciences (NCATS)
DT40 TDP1 no CPT: qHTS for Inhibitors of human tyrosyl-DNA phosphodiesterase 1 (TDP1): qHTS in cells in absence of CPT; DT40 Tdp1-/- hTDP1 cells, no CPT, ATP luminescence, 48 h; Potency, µM (titrated, usually from 46.2 µM), hits mostly inhibitors; 420,000 compounds, 15% hits; AID 686978, 2013; also: nearly all actives have a fitted effect of over 55% in size
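Readout: luminescence from CellTiter-Glo after 30 min in the dark at RT. Cells: DT40 Tdp1-/- with stable hTDP1, 400/well. Exposure: compounds alone, ≥48 hr, 37 °C.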
HT1080 IDH1KD tx: qHTS for induction of synthetic lethality in tumor cells producing 2HG: qHTS for the HT-1080-IDH1KD cell line. HT-1080 IDH1 knockdown viability, ATP luminescence, 48 h. Potency, µM (doses to about 46.1 µM), actives largely listed as cytotoxic. 360,000 compounds, 2% hits. AID 686971, 2013
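Luminescent ATP read-out (CellTiter-Glo, 10 min at room temperature) after 48 h compound exposure at 37 °C gave viability of IDH1-knockdown HT-1080 cells. Activity was normalised to DMSO and cell-free wells, then fitted as concentration-response curves.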
IL1B secr inh: qHTS for Inhibitors of Inflammasome Signaling: IL-1-beta AlphaLISA Primary Screen | THP-1 LPS/ATP IL-1B secretion, AlphaLISA, 16 h; hits give low values | activity change, % at 57.5 µM | AID 743279, 2014 | 360,000 compounds, 4.7% hits; in the data active = activity change below about -50%; inconclusive = mostly about -30% to -49%
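Secreted IL-1B measured by AlphaLISA bead assay after 16 h compound exposure of THP-1 cells; compounds (final up to 57.5 uM) added 1 h before LPS (250 ng/mL) and ATP (1.25 mM) stimulation; lower signal means less secretion.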
HT1080NT lethal: qHTS for induction of synthetic lethality in tumor cells producing 2HG: qHTS for the HT-1080-NT fibrosarcoma cell line; 360,000 compounds, 1.6% hits; AID 686970, 2013; Potency, µM (top dose mostly 46.1 µM), most hits filed as cytotoxic; HT-1080-NT fibrosarcoma viability, CellTiter-Glo ATP luminescence, 48 h;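 also: NT is the 2HG producing partner of a matched IDH1 knockdown line; nearly all actives have a fitted effect of over 55% in size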
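HT-1080-NT fibrosarcoma cells (2HG-overproducing), 750 cells/well in RPMI with 5% FBS, dosed after 2 h and incubated 48 h at 37C. CellTiter-Glo luminescence normalized to DMSO and no-cell wells; concentration-response curves fitted and classed.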
12-LOX inh: Primary qHTS assay for inhibitors of human arachidonate 12S-lipoxygenase (ALOX12): Round 2 | Polyunsaturated fatty acid lipoxygenase ALOX12 (Homo sapiens), P18054 | purified 12hLO, xylenol orange hydroperoxide absorbance | Potency, µM (top dose mostly 108 µM), most hits filed as inhibitors | 580,000 compounds, 1.1% hits
Target sequence (P18054 whole entry, looked up): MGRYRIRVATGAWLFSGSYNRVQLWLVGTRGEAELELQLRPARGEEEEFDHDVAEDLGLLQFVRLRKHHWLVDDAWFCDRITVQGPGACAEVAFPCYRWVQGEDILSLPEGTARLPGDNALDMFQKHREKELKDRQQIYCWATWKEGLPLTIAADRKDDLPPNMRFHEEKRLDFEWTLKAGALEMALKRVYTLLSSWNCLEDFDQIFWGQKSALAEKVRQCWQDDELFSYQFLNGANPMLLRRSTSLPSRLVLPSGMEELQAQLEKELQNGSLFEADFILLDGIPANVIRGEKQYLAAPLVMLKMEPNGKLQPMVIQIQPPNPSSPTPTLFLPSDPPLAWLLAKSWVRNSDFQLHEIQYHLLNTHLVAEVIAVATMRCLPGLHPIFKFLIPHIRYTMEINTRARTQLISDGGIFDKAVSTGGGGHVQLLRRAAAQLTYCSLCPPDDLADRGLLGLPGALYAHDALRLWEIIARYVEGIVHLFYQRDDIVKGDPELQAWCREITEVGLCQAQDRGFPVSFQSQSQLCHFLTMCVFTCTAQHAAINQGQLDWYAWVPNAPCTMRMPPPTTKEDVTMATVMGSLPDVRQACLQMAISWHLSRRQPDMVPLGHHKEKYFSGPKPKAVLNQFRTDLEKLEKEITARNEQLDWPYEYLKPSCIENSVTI
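Purified human 12hLO at 150 nM in 25 mM Hepes, 0.01% Triton X-100, pH 7.0, preincubated 15 min at room temperature with compound. Reaction started with 40 uM arachidonic acid, 30 min at room temperature. Hydroperoxide measured by Fe-xylenol orange, 573/405 nm absorbance ratio.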
TDP1 cell CPT: qHTS for Inhibitors of human tyrosyl-DNA phosphodiesterase 1 (TDP1): qHTS in cells in presence of CPT; Potency, µM (highest dose often 46.2 µM), hits mostly inhibitors; chicken DT40 Tdp1-/-;hTDP1 cells + 20 nM CPT, ATP luminescence, 48 h; 420,000 compounds, 12% hits; AID 686979, 2013; also: nearly all actives have a fitted effect of over 55% in size
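Chicken DT40 Tdp1-/- cells stably complemented with human TDP1 were seeded at 400 cells/well in medium containing 20 nM camptothecin, exposed to pin-transferred compounds, and grown at 37 °C for at least 48 hr. Viability was read as ATP luminescence.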
Hits are given with their value; 0 = inactive; ? = inconclusive; - = no result given; ! = not confirmed by another sample; [ ] = dose if it differs, or a comment. Many of the other results were omitted from the sample, so hits are more common in it than they were. Unless noted, calls follow the shape of the dose curve; as a rule, active = well fitted curve in the direction sought with a large enough effect; inconclusive = small, poorly fitted or top-dose-only effect, or another doubt; inactive = no such curve, though single readings can be large; an effect the other way counts as inactive or inconclusive.

SMILES | DT40 TDP1 no CPT | HT1080 IDH1KD tx | IL1B secr inh | HT1080NT lethal | 12-LOX inh | TDP1 cell CPT
N#Cc1cccc(NC(=O)c2cc(C3CCCCN3S(=O)(=O)c3cccc4cccnc34)on2)c1 (stereo not given) | 18.4µM | 0 | 0 | 0 | 0 | ?
CCCCCCCCN1C(=O)[C@@H](CC(=O)NCc2cccs2)C[C@@]2(C(=O)OC)C1=C[C@H](C1CCCC1)O[C@@H]2C | - | - | - | - | 0 | -
COc1ccc(NC(=O)COC(=O)c2c(C)noc2C)cc1Cl | 0 | 0 | 0 | 0 | 0 | 0
CN(C)c1cc(CNC(=O)C2COc3ccccc3O2)ccn1 (stereo not given) | - | - | - | - | 0 | -
CCOC(=O)c1cnc2c(C)c(Cl)ccc2c1NCCc1ccc(OC)c(OC)c1 | 16µM | - | - | - | 0 | ?
CC(=O)NCc1ccc(S(=O)(=O)N2CCCN(C)CC2)cc1 | 23.1µM | ? | 0 | 0 | 0 | ?
COc1cc(OC)c(NC(=O)c2nnn(Cc3ccc(C)cc3)c2N)cc1Cl | 12µM | - | - | - | 0 | 18µM
CN(CC(=O)Nc1ccc(Cl)c(C(F)(F)F)c1)C(=O)c1ccc(S(=O)(=O)N2CCOCC2)cc1 | 6.5µM | 10µM | 0 | 0[9.24 µM] | 0 | 4.6µM
CCC(O)CNC(=O)c1cnn(-c2nccc(-c3cc(C)sc3C)n2)c1C1CC1 (stereo not given) | ? | - | - | - | 0 | ?
O=C(NCC(c1ccco1)N1CCc2ccccc2C1)c1cccc(F)c1 (stereo not given) | 0 | 0 | 0 | 0 | ? | 0
CC1(C)Cc2c(c(N3CCOCC3)nc3sc(C(=O)Nc4ccc(Cl)cc4)c(N)c23)CO1 | 23µM | 0 | 0 | 0 | 2.8µM! | ?
COc1ccc(Nc2nc(-c3ccccc3)nc3ccccc23)cc1 | ? | ? | -94.9 | ? | 0 | ?
CCOC(=O)CC(=O)CSc1nc(-c2cccnc2)ccc1C#N | 3.5µM | 0 | 0 | 0 | 0 | ?
CCc1ccc(C(=O)OCC(=O)c2c(N)n(CC(C)C)c(=O)n(C)c2=O)cc1 | ? | 0 | 0 | ? | 0 | ?
O=c1[nH]cc([N+](=O)[O-])cc1Br | ? | 0 | 0 | 0 | ? | 21µM
COc1ccc([C@H]2/C=C\CN(S(=O)(=O)/C=C/c3ccccc3)[C@@H](C)C(=O)N2Cc2ccc(F)cc2)cc1 | 21µM | 0 | 0 | 0 | 0 | ?
CC(C)CCC(O)(CCC(C)C)C(=O)NN1CCCCC1 | 0 | 0 | 0 | 0 | 0 | 0
COCCn1c(C)cc(C(=O)CSc2ccc(NC(C)=O)cc2)c1C | 0 | 0 | 0 | 0 | 0 | 0
CN1C(=O)c2ccccc2Sc2ccc(NC(=O)Nc3ccccc3F)cc21 | ? | - | - | - | 0 | ?
CN(C)C(=O)C1CN(C(=O)CCCc2ccccc2)CC12CCOCC2 (stereo not given) | - | - | - | - | 0 | -
CCCn1c(C)c(CC(=O)NCC2CCCOC2)c2c1CC(C)(C)CC2=O (stereo not given) | - | - | - | - | 0 | -
O=C(Oc1ccc(-c2ccccc2)cc1)c1ccco1 | 0 | 0 | 0 | 0 | 0 | 0
O=C1CCSC2(C(=O)N(Cc3ccc(F)cc3)c3ccccc32)N1c1ccccc1 (stereo not given) | 8.2µM | - | - | - | 0 | 7.3µM
CN1CCCC2(CCCN(Cc3nc(Cc4cccc(C(F)(F)F)c4)no3)C2)C1 (stereo not given) | ? | 0 | -75 | 0 | 0 | 0
N#Cc1nc(-c2ccccc2Cl)oc1N1CCOCC1 | ? | 0 | 0 | ? | 0 | ?
SMILES | DT40 TDP1 no CPT | HT1080 IDH1KD tx | IL1B secr inh | HT1080NT lethal | 12-LOX inh | TDP1 cell CPT
O=C(CSc1nc2ccccc2[nH]1)Nc1ccc(N2CCOCC2)cc1 | 12µM | 0 | 0 | 0 | 0 | 12µM
CCOC(=O)CSc1c(-c2cccs2)[nH]c2ccccc12 | 0 | ? | 0 | 18µM | 0 | 0
CC(=O)O[C@@H]1C[C@H]2C(C)=C[C@H]3OC(=O)[C@@H](C)[C@H]3C[C@H]2[C@]1(C)O | 0 | 0 | 0 | 0 | 0 | 0
COc1cc(OC)c(NC(=O)Cn2nc3n(c2=O)CCCC3)cc1Cl | - | - | - | - | 0 | -
COC(=O)c1sccc1NC(=O)Nc1cccc([N+](=O)[O-])c1 | 0 | 0 | 0 | 0 | 0 | 0
COC(=O)c1cc(NS(=O)(=O)c2ccc(NC(C)=O)cc2)cc(C(=O)OC)c1 | 0 | 0 | 0 | 0 | 0 | 0
CSc1ccc(CNc2ncc(-c3cccc([N+](=O)[O-])c3)n2C)cc1 | 23.1µM | 0 | ? | 0 | 0.708µM | 16.4µM
CCOC(=O)c1ccc(Nc2c(-c3ccc(O)cc3)nc3nc[nH]n23)cc1 | ? | - | - | - | 0 | ?
COc1cccc(/C=N/NC(=O)CSc2ccccc2C)c1O | 1.3µM | 26µM | 0 | ? | 0 | 1.2µM
NC(N)=Nc1nc(CSCC/C(N)=N\S(N)(=O)=O)cs1 | 0 | - | - | - | - | 0
COc1ccc(S(=O)(=O)N2CCCC(Cc3noc(-c4ccncc4)n3)C2)cc1 (stereo not given) | - | - | - | - | 0 | -
Cc1ccc(OCC(=O)Nc2cccc(-c3nc4ccccc4s3)c2)cc1 | ? | - | - | - | 0 | ?
COc1ccc(NC(=O)c2c(NCc3cccs3)sc3c2CCCC3)cc1 | 20.6µM | - | - | - | ? | ?
COc1ccc(/C=C(\C#N)C(=O)N2CCOCC2)cc1Br | 0 | 0 | -68 | 0 | 0 | 0
